Assay outcomes: PubChem BioAssay, Broad Institute
These entries were drawn from the full list.
aSyn 5UTR act: Activators via SNCA 5'UTR binding, MLPCN | activity score, % (tested at 7.5 µM), hits read low | alpha-synuclein 5'UTR reporter, activators screen | 7.1% of 300,000 active; in the data active = activity score below about -60%
Of the large screens only hits and unclear results are named; the others gave an inactive call.

C/C(=N\Nc1nncc2ccccc12)c1cccc(OC(F)F)c1	aSyn 5UTR act -97
COc1ccc(-n2cc(-c3ccc(Br)cc3)[nH]c2=S)cc1	aSyn 5UTR act -138
Nc1nonc1-n1nnc(C(=O)N/N=C/C=C/c2ccccc2)c1CSC1=NCCS1	aSyn 5UTR act -80
COc1ccc(NC(=O)c2ccc3nccnc3c2)cc1	aSyn 5UTR act -102.2
O=C(Nc1cccc(Cl)c1)OCc1cncs1	aSyn 5UTR act -79.7
COc1cccc(OCc2nc3ncc(Br)cc3[nH]2)c1	aSyn 5UTR act -77.1
O=c1cc(-c2cccc(F)c2)[nH]c2ccccc12	none
O=C(NCc1ccco1)c1ccc(COc2cc(Cl)ccc2Cl)cc1	aSyn 5UTR act -95
C=CCn1cccc(C(=O)Nc2ccc(OCC)cc2)c1=O	aSyn 5UTR act -154.6
CCS(=O)(=O)c1ccc2oc(Nc3ccccc3Cl)nc2c1	aSyn 5UTR act -153.6
N#Cc1nc(-c2ccc(Cl)cc2)oc1NCCc1ccccn1	aSyn 5UTR act -156
Cc1csc2ncc(C(=O)NCCc3ccccc3)c(=O)n12	aSyn 5UTR act -134
Cc1ccc(-n2nc(-c3ccc(N)cc3)cc2N)cc1	aSyn 5UTR act -132.3
O=C(NNC(=S)Nc1ccccc1)c1ccc2ncccc2c1	aSyn 5UTR act -97.2
O=C(Nc1nnc(-c2ccc3c(c2)OCCO3)o1)C1CCCCC1	aSyn 5UTR act -88
CCN(CC)S(=O)(=O)c1cc(OC)ccc1N=Nc1ccc(O)c2ncccc12	none
COc1cc2c(cc1OC)CN(c1ncccc1[N+](=O)[O-])CC2	aSyn 5UTR act -88.2
Cn1cnc2cc(NCc3ccccc3Cl)ccc21	aSyn 5UTR act -92.2
Cc1cc(/C=C2\SC(=S)N(C)C2=O)c(C)n1-c1ccccc1O	aSyn 5UTR act -125.8
COc1ccc(CCNC(=O)C2CC(c3ccccc3[N+](=O)[O-])=NO2)cc1 (stereo not drawn)	aSyn 5UTR act -95.0
COc1ccc(C2=NOC(CNC(=S)N3CCOCC3)C2)cc1 (stereo not drawn)	aSyn 5UTR act -132.0
Cc1ccc(OCC(=O)Nc2ccc(F)cc2)c([N+](=O)[O-])n1	aSyn 5UTR act -167
O=C(NC(=S)Nc1ccc2c(c1)OCCO2)c1ccccc1F	aSyn 5UTR act -155
Nc1nnc(SCC(=O)c2ccc3ccccc3c2)s1	aSyn 5UTR act -135
CCN(CC)c1ccc(/C=N/NC(=O)c2cccc(S(=O)(=O)Nc3ccccc3OC)c2)c(O)c1	none
CC(C)(C)n1nc(-c2ccc(Cl)cc2)c2c(N)ncnc21	none
O=C(Nc1nc(-c2ccccn2)cs1)c1cccc(-n2cnnn2)c1	none
Cc1ccc(-n2c([S-])c(C(=O)Nc3ccc(OC(F)F)cc3)[n+]3ccc(C(=O)NCCO)cc23)cc1C	aSyn 5UTR act -72.0
COc1ccc(/C=C/c2cc(-c3ccc(C)cc3)o[n+]2C)cc1	none
CCc1ccc(-c2nc(CSCC(=O)NCc3ccco3)c(C)o2)cc1	none
c1ccc(CN2CCN(c3nc4ccccc4s3)CC2)cc1	aSyn 5UTR act -150
OC(COc1ccc(-c2ccccc2)cc1)CN1CCOCC1 (stereo not drawn)	aSyn 5UTR act -73
COc1ccsc1NC(=O)OCc1ccc(Cl)cc1	aSyn 5UTR act -69
CC(C)(C)C(=O)Nc1nc2cc3c(cc2s1)OCO3	aSyn 5UTR act -144
COCCNC(=O)c1cc(-c2cccc(OC)c2)on1	aSyn 5UTR act -85
O=C(NC(=S)Nc1ccccc1[N+](=O)[O-])c1ccccc1	aSyn 5UTR act -136
Cn1cccc1/C=N/NC(=O)c1cccs1	aSyn 5UTR act -70
COc1ccc(N=C2C(=Nc3ccc(OC)cc3)N(c3ccc(N(C)C)cc3)C(=S)N2c2ccc(OC)cc2)cc1	none
COc1ccccc1Nc1ccc([N+](=O)[O-])cn1	aSyn 5UTR act -74
O=C(NC1CCCCC1)C(=S)NCCc1ccccc1	aSyn 5UTR act -62
COc1cc(OC)cc(C(=O)Nc2ccc(-n3cnnn3)c(C)c2)c1	aSyn 5UTR act -93.2
CN(C)c1ccc(/C=C2\CCCc3c2nc2ccccc2c3C(=O)O)cc1	aSyn 5UTR act -120.6
COc1ccc(CCn2c(=N)c(C(=O)NC3CCCC3)cc3c(=O)n4ccccc4nc32)cc1OC	aSyn 5UTR act -62
Cc1ccccc1OCC(=O)O/N=C(\N)Cc1cccs1	aSyn 5UTR act -63
CC1=C([N+](=O)[O-])C(c2cccc(Br)c2)C2=C(N1)c1ccccc1C2=O (stereo not drawn)	none
COc1ccc(C(=O)Nc2ccc(/C(C)=N/NC(=O)c3ccccc3O)cc2)cc1OC	aSyn 5UTR act -68.8
Cc1cccnc1NC(=O)Nc1ccc(F)cc1	aSyn 5UTR act -144
Cc1nc(NCCOc2ccccc2)sc1C(=O)Nc1ccccc1	aSyn 5UTR act -88
COc1ccc(C(=O)Nc2nc(C)c(C)s2)cc1OC	aSyn 5UTR act -141.6
O=C(N/N=C\c1ccc2c(c1)OCO2)c1ccco1	aSyn 5UTR act -102.5
O=C(Nc1ccc(S(=O)(=O)NC2=NCCCCC2)cc1)c1ccc([N+](=O)[O-])s1	aSyn 5UTR act -66
O=C(COc1ccc(F)c(Cl)c1)c1ccc[nH]1	aSyn 5UTR act -71
CN(CCCC(=O)O)c1ccc(N=Nc2ccc([N+](=O)[O-])cc2)cc1	aSyn 5UTR act -65
Cc1nn(C(C)(C)C)c(C)c1/C=N/OC(=O)Nc1ccc(Cl)cc1	none
Oc1ccc(/C=N/Nc2ccc(C(F)(F)F)cn2)cc1	aSyn 5UTR act -280
CCC(=NCc1ccccc1)c1c(C(F)(F)F)[nH]n(-c2nc3ccccc3s2)c1=O	aSyn 5UTR act -110.9
CC1CCc2c(C(=O)Nc3nccs3)csc2C1 (stereo not drawn)	aSyn 5UTR act -150.9
CC(C)(C)NC(=O)C(=O)N/N=C/c1cccs1	aSyn 5UTR act -120
O=C(/C=C/N1CCOCC1)c1cc2ccccc2o1	aSyn 5UTR act -82.4
Cc1cccc(NC(=O)c2ccc(N3CCCCC3)c([N+](=O)[O-])c2)n1	aSyn 5UTR act -157
Cc1ccc(C(=O)NC(=S)Nc2ccc(-c3cc4ccccc4oc3=O)cc2)c(C)c1	none
NC(=S)Cc1nc(-c2ccc(Cl)cc2)cs1	aSyn 5UTR act -103.9
Nc1c(C(=O)c2ccccc2)sc2nsc(SCCN3CCCC3)c12	aSyn 5UTR act -87
CS(=O)(=O)c1ccc2nc(NC(=O)c3ccccc3Br)sc2c1	aSyn 5UTR act -103.8
O=C(Nc1ccc(Cl)cc1Cl)c1csc(-c2cccnc2)n1	aSyn 5UTR act -72
C/C(=N\NC(=O)c1c(Br)c(C)nn1C)c1ccc(NC(=O)c2ccoc2C)cc1	aSyn 5UTR act -106.1
CCN(CC)CC(=O)Nc1scc2c1c(=O)oc1ccccc12	aSyn 5UTR act -124
COC(=O)c1ccc2c(c1)C(C)(C)C(/C=C/c1ccc(O)cc1)=[N+]2C	none
CC(C)=CC(=O)Nc1ccc(Cl)cc1	aSyn 5UTR act -90
C=CCNc1nc(N)c([N+](=O)[O-])c(Nc2ccccc2OC)n1	none
CCC1CCCCN1C(=O)CSc1nnc(-c2ccc(Cl)s2)o1 (stereo not drawn)	aSyn 5UTR act -62
Cc1cc(NC(=O)c2oc3ccccc3c2C)ccc1-n1cnnn1	aSyn 5UTR act -123.6
c1ccc2c(c1)nnn2-c1ncnc2sccc12	aSyn 5UTR act -147.1
Cc1nc2ccc(NC(=O)c3ccccc3)cc2s1	aSyn 5UTR act -106.3
O=C(CC1SC(N2CCCC2)=NC1=O)Nc1ccc(C(=O)Nc2ncccc2O)cc1 (stereo not drawn)	aSyn 5UTR act -266
Cc1ccc(C2(C)NC(=O)N(CC(=O)Nc3nc(-c4ccccn4)cs3)C2=O)cc1 (stereo not drawn)	none
CN(C)S(=O)(=O)c1cccc(NC(=S)N/N=C/c2cc(Br)ccc2O)c1	none
CC1Cc2ccccc2N1c1ncnc(N)c1[N+](=O)[O-] (stereo not drawn)	none
